Source: ChEMBL document CHEMBL3988442, “University of Dundee, Small-Polar-MMV Screening Library” (2021)
For some assays here: Entries with a potency or affinity are not part of this list.

Columns and labels:
Set-up in all cases: scale not given: direction of the effect not stated beside the values
[1] = molecular target: Protein translocase subunit SecA (Escherichia coli (strain K12)) (UniProt P10408); assay: Assay to Identify E. coli SecA ATPase Inhibitors; format: functional; conditions: 30 µM
[2] = molecular target: T1, Ubiquitin-activating enzyme e1, putative (Leishmania donovani (strain BPK282A1)) (UniProt E9BSI1); assay: Leishmania donovani Ubiquitin Activating Enzyme (LdE1); format: functional; conditions: 30 µM
T1 sequence (whole entry): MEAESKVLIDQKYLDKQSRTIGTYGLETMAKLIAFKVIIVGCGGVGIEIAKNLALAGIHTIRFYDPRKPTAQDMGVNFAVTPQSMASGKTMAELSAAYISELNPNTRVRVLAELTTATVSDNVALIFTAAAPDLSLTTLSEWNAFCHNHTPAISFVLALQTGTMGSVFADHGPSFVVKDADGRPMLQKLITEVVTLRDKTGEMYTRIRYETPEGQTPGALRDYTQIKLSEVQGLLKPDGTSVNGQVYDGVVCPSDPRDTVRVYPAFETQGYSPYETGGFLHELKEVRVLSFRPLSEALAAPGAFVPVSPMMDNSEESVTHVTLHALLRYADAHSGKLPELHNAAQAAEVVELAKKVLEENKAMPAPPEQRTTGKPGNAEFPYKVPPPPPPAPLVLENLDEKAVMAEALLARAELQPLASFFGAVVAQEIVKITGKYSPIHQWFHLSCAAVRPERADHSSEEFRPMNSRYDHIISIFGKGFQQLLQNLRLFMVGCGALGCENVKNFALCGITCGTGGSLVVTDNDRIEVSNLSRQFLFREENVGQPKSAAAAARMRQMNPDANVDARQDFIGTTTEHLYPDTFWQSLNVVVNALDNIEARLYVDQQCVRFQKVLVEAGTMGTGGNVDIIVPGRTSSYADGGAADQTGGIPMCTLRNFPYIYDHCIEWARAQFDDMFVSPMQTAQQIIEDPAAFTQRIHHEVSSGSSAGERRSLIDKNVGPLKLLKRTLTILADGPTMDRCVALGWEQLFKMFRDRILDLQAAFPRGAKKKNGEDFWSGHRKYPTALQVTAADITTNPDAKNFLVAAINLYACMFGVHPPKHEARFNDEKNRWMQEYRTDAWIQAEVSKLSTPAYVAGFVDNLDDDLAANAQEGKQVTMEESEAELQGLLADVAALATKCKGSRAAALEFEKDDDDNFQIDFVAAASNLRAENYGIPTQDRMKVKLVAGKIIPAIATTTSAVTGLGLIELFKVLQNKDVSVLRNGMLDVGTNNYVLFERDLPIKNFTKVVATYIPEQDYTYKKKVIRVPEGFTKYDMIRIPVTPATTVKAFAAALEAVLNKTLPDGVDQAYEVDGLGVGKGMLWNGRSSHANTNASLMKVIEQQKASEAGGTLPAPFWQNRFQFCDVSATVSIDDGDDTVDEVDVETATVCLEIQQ

[3] = molecular target: AMP-activated protein kinase, AMPK (Homo sapiens) (UniProt P54646+O43741+P54619+Q9UGJ0+Q9Y478+Q13131+Q9UGI9); assay: AMP-dependent Kinase enzyme assay. An in vitro enzyme assay that detects ADP turnover that is directly proportional to AMPK activity. This uses naive AMPK that is activated during the assay with MK-8722; format: functional; conditions: 30 µM
[4] = molecular target: Sialic acid-binding Ig-like lectin 9 (Homo sapiens) (UniProt Q9Y336); assay: Hs-Siglec9 ALPHAscreen SOP 20170721; conditions: 10 µM
Trypanosoma cruzi = assay: Trypanosoma cruzi phosphomannomutase and mannose-1-phosphate guanylyltransferase assay; format: functional; conditions: 10 µM
[5] = molecular target: T2, Arginase-2, mitochondrial (Homo sapiens) (UniProt P78540); assay: in vitro enzyme assay to detect the production of urea directly proportional to the activity of Arginase II; format: functional; conditions: 33.3 µM; note: in the data most compounds retested in dose-response had high values
T2 sequence (whole entry): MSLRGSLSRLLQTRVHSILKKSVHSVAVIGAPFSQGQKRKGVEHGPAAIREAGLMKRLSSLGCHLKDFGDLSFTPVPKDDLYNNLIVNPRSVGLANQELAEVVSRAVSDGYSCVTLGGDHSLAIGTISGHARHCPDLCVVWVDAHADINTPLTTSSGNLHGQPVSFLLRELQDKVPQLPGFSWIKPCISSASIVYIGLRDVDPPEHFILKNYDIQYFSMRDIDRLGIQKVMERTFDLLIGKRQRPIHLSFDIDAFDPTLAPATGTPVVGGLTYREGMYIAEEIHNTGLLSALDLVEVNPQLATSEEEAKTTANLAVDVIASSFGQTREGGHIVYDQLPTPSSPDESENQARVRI

[6] = molecular target: T3, Proteasome subunit beta (Trypanosoma cruzi) (UniProt O96673); assay: Trypanosoma cruzi proteasome chymotrypsin-like activity (TcProtChymo) assay.; note: in the data most compounds retested in dose-response had high values; format: functional; conditions: 9.37 µM
T3 sequence (whole entry): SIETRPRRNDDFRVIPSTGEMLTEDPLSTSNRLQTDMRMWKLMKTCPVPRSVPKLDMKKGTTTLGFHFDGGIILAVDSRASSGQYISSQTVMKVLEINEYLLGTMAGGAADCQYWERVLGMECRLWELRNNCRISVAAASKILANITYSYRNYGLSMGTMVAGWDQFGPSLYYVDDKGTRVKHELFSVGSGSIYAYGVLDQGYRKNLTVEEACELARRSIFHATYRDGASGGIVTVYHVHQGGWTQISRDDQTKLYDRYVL

Homo sapiens = species on record: Homo sapiens; assay: To identify inhibition of the IFN signalling (Jak-Stat) pathway via expression of an eGFP reporter gene under the control of an IFN-stimulated response element (ISRE) containing MxA promoter.; format: functional; conditions: 30 µM
[7] = molecular target: T4, Tyrosyl-tRNA synthetase, putative (Trypanosoma cruzi (strain CL Brener)) (UniProt Q4DSP6); assay: Trypanosoma cruzi tyrosyl tRNA synthetase (TcYRS) _High Tyrosine SOP; format: functional; conditions: 30 µM; note: in the data most compounds retested in dose-response had high values
T4 sequence (whole entry): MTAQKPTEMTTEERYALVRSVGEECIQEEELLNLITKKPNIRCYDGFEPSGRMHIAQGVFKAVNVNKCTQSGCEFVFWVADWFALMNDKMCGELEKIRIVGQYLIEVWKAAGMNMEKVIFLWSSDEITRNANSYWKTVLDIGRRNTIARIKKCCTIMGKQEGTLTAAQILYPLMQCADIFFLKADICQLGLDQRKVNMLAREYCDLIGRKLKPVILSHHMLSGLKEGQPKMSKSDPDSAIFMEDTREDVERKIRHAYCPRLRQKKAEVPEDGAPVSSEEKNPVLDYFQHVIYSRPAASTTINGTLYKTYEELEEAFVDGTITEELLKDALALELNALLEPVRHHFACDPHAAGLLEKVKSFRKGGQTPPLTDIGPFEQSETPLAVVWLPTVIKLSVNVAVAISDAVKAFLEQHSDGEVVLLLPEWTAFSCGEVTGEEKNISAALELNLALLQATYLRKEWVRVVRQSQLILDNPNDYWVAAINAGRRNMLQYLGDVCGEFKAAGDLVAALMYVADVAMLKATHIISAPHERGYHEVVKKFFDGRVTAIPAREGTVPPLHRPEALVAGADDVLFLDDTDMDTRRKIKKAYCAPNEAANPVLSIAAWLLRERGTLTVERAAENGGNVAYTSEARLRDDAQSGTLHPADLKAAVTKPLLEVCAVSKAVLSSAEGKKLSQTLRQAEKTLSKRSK

[8] = molecular target: T4, Tyrosyl-tRNA synthetase, putative (Trypanosoma cruzi (strain CL Brener)); assay: Trypanosoma cruzi tyrosyl tRNA synthetase (TcYRS) SOP; format: functional; conditions: 30 µM
[9] = molecular target: Chromo domain-containing protein 1 (Saccharomyces cerevisiae (strain ATCC 204508 / S288c) (Baker's yeast)) (UniProt P32657); assay: ScCHD-1 Enzyme Inhibition Assay; format: functional; conditions: 30 µM; note: in the data most compounds retested in dose-response had high values
Chromo domain-containing protein 1 (Saccharomyces cerevisiae (strain ATCC 204508 / S288c) (Baker's yeast)), sequence (P32657 whole entry, the tested form may be a part): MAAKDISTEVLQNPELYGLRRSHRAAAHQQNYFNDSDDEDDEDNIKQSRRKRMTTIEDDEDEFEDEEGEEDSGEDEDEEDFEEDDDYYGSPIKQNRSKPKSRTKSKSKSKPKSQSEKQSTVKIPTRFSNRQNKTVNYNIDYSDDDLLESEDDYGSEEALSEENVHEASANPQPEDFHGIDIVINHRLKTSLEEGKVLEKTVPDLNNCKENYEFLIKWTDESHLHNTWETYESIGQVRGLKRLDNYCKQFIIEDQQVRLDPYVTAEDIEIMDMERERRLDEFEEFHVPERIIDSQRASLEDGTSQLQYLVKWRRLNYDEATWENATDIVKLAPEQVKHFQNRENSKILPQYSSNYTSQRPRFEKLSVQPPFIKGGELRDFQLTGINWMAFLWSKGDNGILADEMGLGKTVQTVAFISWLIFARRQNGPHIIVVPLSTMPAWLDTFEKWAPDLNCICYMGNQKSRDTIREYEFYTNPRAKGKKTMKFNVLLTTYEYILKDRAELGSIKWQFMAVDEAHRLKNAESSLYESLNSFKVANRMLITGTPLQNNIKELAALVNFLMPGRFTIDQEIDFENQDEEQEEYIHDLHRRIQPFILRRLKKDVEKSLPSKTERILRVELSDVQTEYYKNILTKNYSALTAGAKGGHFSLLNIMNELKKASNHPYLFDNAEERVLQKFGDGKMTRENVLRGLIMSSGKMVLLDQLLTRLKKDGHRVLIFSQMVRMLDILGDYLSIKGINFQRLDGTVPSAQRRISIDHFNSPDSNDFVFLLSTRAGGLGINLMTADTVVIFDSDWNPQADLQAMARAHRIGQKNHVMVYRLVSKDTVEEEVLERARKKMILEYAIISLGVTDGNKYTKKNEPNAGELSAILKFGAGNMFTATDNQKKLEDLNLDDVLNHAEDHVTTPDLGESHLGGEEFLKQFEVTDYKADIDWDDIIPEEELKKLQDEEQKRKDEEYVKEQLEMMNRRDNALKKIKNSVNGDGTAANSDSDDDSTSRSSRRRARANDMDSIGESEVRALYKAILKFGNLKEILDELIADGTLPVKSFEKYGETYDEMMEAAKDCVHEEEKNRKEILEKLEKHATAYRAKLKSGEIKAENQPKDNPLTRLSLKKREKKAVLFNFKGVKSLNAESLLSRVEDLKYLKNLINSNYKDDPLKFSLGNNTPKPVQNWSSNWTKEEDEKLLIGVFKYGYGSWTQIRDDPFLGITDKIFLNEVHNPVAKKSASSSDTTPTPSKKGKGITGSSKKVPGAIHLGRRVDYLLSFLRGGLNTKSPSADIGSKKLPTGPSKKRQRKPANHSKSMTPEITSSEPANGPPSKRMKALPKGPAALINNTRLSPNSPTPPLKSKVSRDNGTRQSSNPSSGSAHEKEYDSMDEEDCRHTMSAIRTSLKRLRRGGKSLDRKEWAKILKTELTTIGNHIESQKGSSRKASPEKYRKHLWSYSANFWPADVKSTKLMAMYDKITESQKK

Protein translocase subunit SecA (Escherichia coli (strain K12)), sequence (P10408 whole entry): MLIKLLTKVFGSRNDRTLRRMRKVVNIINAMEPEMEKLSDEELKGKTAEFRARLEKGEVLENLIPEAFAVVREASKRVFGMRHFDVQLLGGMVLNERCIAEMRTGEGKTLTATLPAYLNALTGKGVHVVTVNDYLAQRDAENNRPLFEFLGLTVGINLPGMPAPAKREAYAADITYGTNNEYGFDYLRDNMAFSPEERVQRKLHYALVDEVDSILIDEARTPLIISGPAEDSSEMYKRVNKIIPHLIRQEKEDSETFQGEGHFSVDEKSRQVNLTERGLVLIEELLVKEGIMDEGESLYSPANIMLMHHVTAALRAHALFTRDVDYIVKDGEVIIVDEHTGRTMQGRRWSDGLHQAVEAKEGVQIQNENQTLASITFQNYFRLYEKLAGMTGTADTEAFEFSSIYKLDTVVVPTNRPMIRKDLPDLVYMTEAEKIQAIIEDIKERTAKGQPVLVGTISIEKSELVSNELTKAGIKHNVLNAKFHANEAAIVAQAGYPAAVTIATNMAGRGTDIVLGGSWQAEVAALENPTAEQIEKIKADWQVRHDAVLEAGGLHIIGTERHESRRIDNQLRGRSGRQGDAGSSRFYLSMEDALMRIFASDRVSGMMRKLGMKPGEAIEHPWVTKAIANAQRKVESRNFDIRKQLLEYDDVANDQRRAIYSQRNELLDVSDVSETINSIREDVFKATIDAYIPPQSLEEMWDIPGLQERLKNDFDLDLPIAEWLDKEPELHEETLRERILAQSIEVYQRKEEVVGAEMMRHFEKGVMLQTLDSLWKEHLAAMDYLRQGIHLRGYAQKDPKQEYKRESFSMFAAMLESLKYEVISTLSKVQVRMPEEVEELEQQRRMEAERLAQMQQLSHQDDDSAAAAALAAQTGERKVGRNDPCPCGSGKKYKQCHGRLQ
Sialic acid-binding Ig-like lectin 9 (Homo sapiens), sequence (Q9Y336 whole entry): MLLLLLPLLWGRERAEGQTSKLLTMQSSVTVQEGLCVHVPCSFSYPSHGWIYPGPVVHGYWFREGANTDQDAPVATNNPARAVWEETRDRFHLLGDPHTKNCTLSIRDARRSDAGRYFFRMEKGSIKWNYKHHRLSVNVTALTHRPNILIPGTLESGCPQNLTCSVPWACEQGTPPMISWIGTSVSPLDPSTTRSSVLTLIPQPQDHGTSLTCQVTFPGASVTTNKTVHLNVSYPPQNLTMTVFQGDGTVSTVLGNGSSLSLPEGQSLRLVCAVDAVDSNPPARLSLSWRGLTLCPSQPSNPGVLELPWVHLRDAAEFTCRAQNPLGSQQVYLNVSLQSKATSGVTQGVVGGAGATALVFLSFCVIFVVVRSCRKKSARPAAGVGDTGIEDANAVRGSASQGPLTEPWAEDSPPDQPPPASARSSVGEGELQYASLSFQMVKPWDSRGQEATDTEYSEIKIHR

Structure (SMILES)	Percent Effect [1] [%]	Percent Effect [2] [%]	Percent Effect [3] [%]	Percent Effect [4] [%]	Percent Effect (Trypanosoma cruzi) [%]	Percent Effect [5] [%]	Percent Effect [6] [%]	Percent Effect (Homo sapiens) [%]	Percent Effect [7] [%]	Percent Effect [8] [%]	Percent Effect [9] [%]
CCNC(=O)Nc1ccc2c(ccn2CC(=O)N(CC)CC)c1	-2.78	18.4	-2.69	1.44	-0.188	-4.6	12.5	19.9	9.31	17.1	-6.24
c1ccc(CCN2CCN(c3ccc4nncn4n3)CC2)nc1	-3.09	5.2	9.47	7.22	-4.49	3.56	3.72	21.7	2.91	7.32	-0.331
Cn1cc(CN2CCC3(CCCN(Cc4ccccn4)C3)CC2)cn1	-1.45	-5.48	-0.391	0.486	2.98	1.2	4.54	-10.8	3.12	1.24	3.63
COCc1cccc(NC(C)C(=O)N(C)Cc2cccc(F)c2)c1 (configuration not stated)	-7.47	-2.7	-1.66	-7.46	-3.23	-0.744	6.44	-12.8	1.07	1.24	-5.78
Oc1nc(N2CCOCC2)nc2c1CCN(Cc1cccnc1)CC2	-4.93	6.76	7.05	1.25	-1.98	-3.48	5.15	3.87	4.3	11.7	-8.38
CN(C)Cc1nnc(C2CCN(C(=O)CCc3cccs3)CC2)n1C	-3.21	13.5	-7.22	25.4	4.83	1.43	12.1	5.64	6.88	14.6	72.9
Cc1occc1C(=O)N1CCC2(CCN(Cc3nccs3)C2)CC1	-3.24	2.6	0.489	3.8	3.83	-8.28	-1.66	-23.6	0	-3.7	6.12
Cc1cc(C)cc(C2(C(=O)N3CCCC(n4cncn4)C3)CC2)c1 (configuration not stated)	-0.118	16.2	3.34	-6.31	-3.44	2.4	7.36	12.7	6.93	18.3	-6.26
Cc1oc(C)c(C(=O)N2CCCN(Cc3cscn3)CC2)c1C	-6.32	7.79	7.44	-1.26	-1.47	-2.32	-1.37	14.5	6.67	9.41	-15.7
CCc1cnc(CN(C)C2CCN(CCc3ccccn3)C2)o1 (configuration not stated)	3.36	9.72	-16	1.45	-3.21	3.97	25.6	0.763	10.5	5.13	107
Cc1nn(C)c(C)c1CC(=O)N1CCC(N(C)c2cccnn2)CC1	0.112	15.8	0.809	-2.31	-2.82	4.98	10.5	42.1	3.43	4.88	-9.53
CC1CN(C(=O)CN(Cc2ccccc2Br)C2CC2)CCO1 (configuration not stated)	-1.13	0	4.5	0.479	3.82	-3.16	-4.77	13.8	3.81	7.06	-7.55
Cc1noc(C(C)N2CCN(CC(=O)N3CCOCC3)CC2)n1 (configuration not stated)	-5.15	10.5	-3.04	-5.34	5.55	-4.73	-3.93	-8.61	2.13	10.4	-15.2
CCOCCN1CCN(Cc2nc(C3CC3)no2)CC1CC (configuration not stated)	-6.05	5.48	6.32	25.2	10.4	0.909	9.41	2.26	3.23	7.5	-5.89
COc1ccc(CN2C[C@H]3CC[C@](O)(c4ccc(C)cn4)[C@H]3C2)c(F)c1	-5	6.76	15.2	2.69	-2.77	-1.16	-1.56	13.7	5.38	6.49	-8.01
Cc1cc(CN2CCN(C(=O)C(C)C)[C@@H]3CS(=O)(=O)C[C@@H]32)ccc1F	-4.05	6.94	-6.22	-3.08	-0.486	5.3	14.7	-3.72	7.37	12.8	-2.86
CCC1CN(CC(=O)Nc2sccc2C#N)CCO1 (configuration not stated)	-4.43	-13.2	-2.5	2.86	0.376	0	8.19	-2.35	4.41	9.76	-9.42
CC(=O)N1CC[C@H]2OCC[C@@]2(C(=O)NCc2ccco2)C1	-5.68	5.33	-0.449	12.6	-2.12	-44.3	11.3	-5.97	4.17	5	-6.83
CCS(=O)(=O)N1CCC[C@]2(C(=O)N(C)C)CN(c3ccccn3)C[C@@H]2C1	-6.08	5.33	2.98	0.0913	4.05	-50	10.1	-17	3.12	12.5	-5.8
Cc1cc(C)n(CC2CCCN2C(=O)CCCNc2ncccn2)n1 (configuration not stated)	-3.06	5.26	1.29	7.88	3.01	1.15	5.68	-8.34	6.37	9.76	-0.0349
COc1ccc(C(=O)NS(=O)(=O)c2ccc(C#N)cc2C(F)(F)F)cc1	-1.41	-10.8	20.6	0.998	0.472	6.41	-3.06	11.2	-2.46	-1.24	-2.1
COCC(NC(=O)c1cnn(C)c1)c1cccc(C(F)(F)F)c1 (configuration not stated)	-8.86	0	-3.2	-6.41	-4.11	0.455	7.28	-1.62	0	0	0.364
